Broadly, the AC50 is the midpoint of the concentration-response curve, whichever way the signal moves.

Among the data in PubChem BioAssay (EPA / NIEHS) are outcome and AC50 values, retold here.

In test [1] the target is human Mitogen- and Stress-activated Protein Kinase-1 (Msk1), RPS6KA5 (gene 9252) (UniProt O75582). In words: NVS_ENZ_hMsk1: NovaScreen (NVS) Enzymatic Assay for human Mitogen- and Stress-activated Protein Kinase-1 (Msk1) (AID 2283187). In a few lines: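 Recombinant kinase with fluorescent substrate; product separated by electrophoretic mobility shift, read 1 h after dosing. Screened in duplicate at 25 uM; hits (e.g. ≥30% inhibition) tested in concentration–response up to 50 uM. DMSO baseline.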

Test [2] has as its target human Phosphodiesterase 5 (PDE5), PDE5A (gene 8654) (UniProt O76074). Briefly: NVS_ENZ_hPDE5: NovaScreen (NVS) Enzymatic Assay for human Phosphodiesterase 5 (PDE5) (AID 2283194). In a few lines:
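Recombinant human PDE5 with specific substrate, read 1 h after dosing by fluorescence with electrophoretic mobility-shift separation of substrate and product. Initial single-concentration duplicate screen at 25 uM, actives followed in concentration series; loss of activity versus DMSO.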

Test [3] concerns the target human Phosphoinositide 3-kinase alpha (PI3Ka), PIK3CA (gene 5290) (UniProt P42336). Briefly: NVS_ENZ_hPI3Ka: NovaScreen (NVS) Enzymatic Assay for human Phosphoinositide 3-kinase alpha (PI3Ka) (AID 2283196). In a few lines:
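Recombinant human PI3Kα with fluorescent substrate, 1 h, product separated by electrophoretic mobility shift; 25 uM duplicate screen, hits (e.g., 30% inhibition) retested singly up to 50 uM; loss of signal vs DMSO.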

The target in test [4] is Tyrosine-protein phosphatase non-receptor type 11 (Homo sapiens) (UniProt Q06124). In words: NVS_ENZ_hPTPN11: NovaScreen (NVS) Enzymatic Assay for human Protein Tyrosine Phosphatase Non-receptor Type 11 (PTPN11) (AID 2283202). In a few lines:
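Recombinant human PTPN11 activity on a fluorescent substrate, with substrate/product separated by electrophoretic mobility shift; read 0.5 h after dosing, loss of signal vs DMSO. Duplicate 25 uM screen, then concentration-response up to 50 uM.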

Test [5] concerns the target Tyrosine-protein phosphatase non-receptor type 12 (Homo sapiens) (UniProt Q05209). In words: NVS_ENZ_hPTPN12: NovaScreen (NVS) Enzymatic Assay for human Protein Tyrosine Phosphatase Non-receptor Type 12 (PTPN12) (AID 2283204). In a few lines: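 Single-concentration duplicates (25 uM) preceded singleton concentration-response up to 50 uM for chemicals passing threshold. Cell-free recombinant PTPN12 activity was read 1.33 h after dosing via fluorescence after mobility-shift separation; loss of signal versus DMSO.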

Test [6] deals with Tyrosine-protein phosphatase non-receptor type 13 (Homo sapiens) (UniProt Q12923). In words: NVS_ENZ_hPTPN13: NovaScreen (NVS) Enzymatic Assay for human Protein Tyrosine Phosphatase Non-receptor Type 13 (PTPN13) (AID 2283205). In a few lines:
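Cell-free assay of recombinant human PTPN13 with a fluorescent substrate, product separated by electrophoretic mobility shift and read 0.5 h after dosing. Primary screen at 25 uM in duplicate, then concentration-response up to 50 uM. Loss of signal fitted against DMSO.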

Test [7] addresses human Protein Tyrosine Phosphatase Non-receptor Type 9 (PTPN9), PTPN9 (gene 5780) (UniProt P43378). Briefly: NVS_ENZ_hPTPN9: NovaScreen (NVS) Enzymatic Assay for human Protein Tyrosine Phosphatase Non-receptor Type 9 (PTPN9) (AID 2283209). In a few lines:
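Sf9-expressed enzyme in a cell-free assay, fluorescence read 1.33 h after dosing with mobility-shift separation of substrate and product. Tested at 25 uM in duplicate, then up to 50 uM; signal loss versus DMSO.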

The target of test [8] is human Protein Tyrosine Phosphatase Non-receptor Type 6 (PTPN6), PTPN6 (gene 5777) (UniProt P29350). In words: NVS_ENZ_hPTPN6: NovaScreen (NVS) Enzymatic Assay for human Protein Tyrosine Phosphatase Non-receptor Type 6 (PTPN6) (AID 2283210). In a few lines: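 Cell-free assay with recombinant PTPN6 expressed in SF9 cells, fluorescent substrate, product separated from substrate by electrophoretic mobility shift; read 1.33 hours after dosing. Primary screen in duplicate at 25 uM, actives retested in concentration series; DMSO baseline.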

In test [9] the target is human Protein Tyrosine Phosphatase Receptor Type F (PTPRF), PTPRF (gene 5792) (UniProt P10586). In words: NVS_ENZ_hPTPRF: NovaScreen (NVS) Enzymatic Assay for human Protein Tyrosine Phosphatase Receptor Type F (PTPRF) (AID 2283213). In a few lines:
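Cell-free fluorescence enzyme assay with recombinant protein and substrate; product separated by electrophoretic mobility shift. Read 1 h after dosing, single 25 uM duplicate screen, then concentration-response up to 50 uM; loss of signal vs DMSO.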

Test [10] deals with cAMP-dependent protein kinase catalytic subunit alpha (Homo sapiens) (UniProt P17612). Briefly: NVS_ENZ_hPKA: NovaScreen (NVS) Enzymatic Assay for human Protein Kinase A (PKA) (AID 2283192). In a few lines:
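Recombinant human PKA with specific fluorescent substrate, product separated by electrophoretic mobility shift, read 1 h after dosing. Primary screen at 25 uM in duplicate; actives then run in concentration-response up to 50 uM, activity relative to DMSO.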

In test [11] the target is human Protein Phosphatase, Mg2+/Mn2+ Dependent 1A (PPM1A), PPM1A (gene 5494) (UniProt P35813). In words: NVS_ENZ_hPPM1A: NovaScreen (NVS) Enzymatic Assay for human Protein Phosphatase, Mg2+/Mn2+ Dependent 1A (PPM1A) (AID 2283198). In a few lines: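 Cell-free recombinant PPM1A phosphatase assay with fluorescent substrate, read 1 h after dosing by electrophoretic mobility shift. Chemicals screened in duplicate at 25 uM, then in concentration-response up to 50 uM; loss of activity versus DMSO.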

For test [12], the target named is Serine/threonine-protein phosphatase PP1-alpha catalytic subunit (Homo sapiens) (UniProt P62136). In words: NVS_ENZ_hPPP1CA: NovaScreen (NVS) Enzymatic Assay for human Protein Phosphatase 1 Aatalytic subunit Alpha (PPP1CA) (AID 2283200). In a few lines: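 Recombinant enzyme activity read by fluorescence with electrophoretic mobility shift separating substrate from product, 1.33 h after dosing; loss of signal vs DMSO baseline. Primary screen in duplicate at 25 uM; actives retested in concentration-response up to 50 uM.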

The target of test [13] is human Protein Tyrosine Phosphatase Non-receptor Type 4 (PTPN4), PTPN4 (gene 5775) (UniProt P29074). Briefly: NVS_ENZ_hPTPN4: NovaScreen (NVS) Enzymatic Assay for human Protein Tyrosine Phosphatase Non-receptor Type 4 (PTPN4) (AID 2283208). In a few lines: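 Cell-free assay of PTPN4 expressed in Sf9 cells, using a fluorescent substrate with product separated by mobility shift; read 1.33 h after dosing. Single-point screen at 25 uM, then concentration-response up to 50 uM. Loss of signal relative to DMSO.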

The target of test [14] is human Matrix Metalloproteinase-9 (MMP9), MMP9 (gene 4318) (UniProt P14780). Briefly: NVS_ENZ_hMMP9: NovaScreen (NVS) Enzymatic Assay for human Matrix Metalloproteinase-9 (MMP9) (AID 2283190).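 Further: cell-free recombinant MMP9 protease activity read by fluorescent substrate signal; active means inhibition seen as loss of fluorescence signal versus DMSO.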 In a few lines:
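Cell-free recombinant MMP9 enzyme activity measured by fluorescence intensity 1 h after dosing. Primary screen in duplicate at 25 uM, actives followed in concentration series; loss of signal relative to DMSO.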

In test [15] the target is Tyrosine-protein phosphatase non-receptor type 14 (Homo sapiens) (UniProt Q15678). Briefly: NVS_ENZ_hPTPN14: NovaScreen (NVS) Enzymatic Assay for human Protein Tyrosine Phosphatase Non-receptor Type 14 (PTPN14) (AID 2283206). In a few lines: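 Cell-free recombinant human PTPN14 with fluorescent substrate, read 0.5 h after dosing by fluorescence and electrophoretic mobility shift separating substrate from product. Primary screen at 25 uM in duplicate; hits run to 50 uM maximum; loss of signal versus DMSO.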

Test [16] concerns the target human Phosphodiesterase 10 (PDE10), PDE10A (gene 10846) (UniProt Q9Y233). Briefly: NVS_ENZ_hPDE10: NovaScreen (NVS) Enzymatic Assay for human Phosphodiesterase 10 (PDE10) (AID 2283195). In a few lines:
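Recombinant human PDE10 with fluorescent substrate, 1 h, product separated by electrophoretic mobility shift. Loss of enzyme activity fitted against DMSO; initial screen 25 uM in duplicate, actives run to 50 uM maximum.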

Test [17] addresses human Protein Tyrosine Phosphatase Non-receptor Type 1 (PTPN1), PTPN1 (gene 5770) (UniProt P18031). Briefly: NVS_ENZ_hPTPN1: NovaScreen (NVS) Enzymatic Assay for human Protein Tyrosine Phosphatase Non-receptor Type 1 (PTPN1) (AID 2283201). In a few lines: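 Cell-free fluorogenic-substrate activity assay on recombinant enzyme, read 1.33 h after dosing by fluorescence and electrophoretic mobility shift; loss of signal vs DMSO baseline. Primary screen in duplicate at 25 uM, hits then run in concentration-response up to 50 uM.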

SMILES strings stand for the structures. Records with an inconclusive call do not appear. Calls of active or inactive are those of the source. How the source made its calls: active means hit-call score of the fitted dose curve at least 0.9, where 1 is the maximum; inconclusive means response in the unintended direction; inactive means score below 0.9.

Chain of Tyrosine-protein phosphatase non-receptor type 14 (Homo sapiens) (Q15678 whole entry, looked up): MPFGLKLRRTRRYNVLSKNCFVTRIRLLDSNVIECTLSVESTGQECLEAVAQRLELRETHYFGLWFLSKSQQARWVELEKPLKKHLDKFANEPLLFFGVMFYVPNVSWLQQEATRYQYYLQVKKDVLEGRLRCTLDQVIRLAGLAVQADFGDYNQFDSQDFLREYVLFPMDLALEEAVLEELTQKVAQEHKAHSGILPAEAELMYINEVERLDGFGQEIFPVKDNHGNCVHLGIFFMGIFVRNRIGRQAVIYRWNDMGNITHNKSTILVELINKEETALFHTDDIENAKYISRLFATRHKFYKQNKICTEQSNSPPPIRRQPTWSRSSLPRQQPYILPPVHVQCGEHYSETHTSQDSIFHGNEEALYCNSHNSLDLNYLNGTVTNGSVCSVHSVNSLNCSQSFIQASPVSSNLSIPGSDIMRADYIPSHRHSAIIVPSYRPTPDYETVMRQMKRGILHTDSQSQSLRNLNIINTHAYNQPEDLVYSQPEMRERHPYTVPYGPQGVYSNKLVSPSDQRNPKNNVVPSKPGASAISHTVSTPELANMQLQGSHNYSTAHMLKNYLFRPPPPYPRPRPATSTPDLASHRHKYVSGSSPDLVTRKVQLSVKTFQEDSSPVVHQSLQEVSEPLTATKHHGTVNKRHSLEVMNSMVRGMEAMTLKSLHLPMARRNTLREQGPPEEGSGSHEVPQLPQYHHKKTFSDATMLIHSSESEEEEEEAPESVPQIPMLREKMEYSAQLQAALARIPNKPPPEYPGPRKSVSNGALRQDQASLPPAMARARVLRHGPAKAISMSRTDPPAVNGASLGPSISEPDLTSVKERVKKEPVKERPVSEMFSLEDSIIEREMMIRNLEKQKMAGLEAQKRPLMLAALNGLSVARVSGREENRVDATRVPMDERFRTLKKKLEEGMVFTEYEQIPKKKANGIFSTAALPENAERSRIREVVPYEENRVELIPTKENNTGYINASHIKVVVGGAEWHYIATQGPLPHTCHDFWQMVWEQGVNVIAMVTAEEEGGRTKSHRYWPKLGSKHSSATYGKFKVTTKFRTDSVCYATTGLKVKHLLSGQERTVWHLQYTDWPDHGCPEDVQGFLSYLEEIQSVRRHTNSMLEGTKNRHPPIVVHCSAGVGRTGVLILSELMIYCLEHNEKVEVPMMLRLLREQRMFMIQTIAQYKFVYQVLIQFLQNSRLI
Chain of Tyrosine-protein phosphatase non-receptor type 11 (Homo sapiens) (Q06124 whole entry, looked up): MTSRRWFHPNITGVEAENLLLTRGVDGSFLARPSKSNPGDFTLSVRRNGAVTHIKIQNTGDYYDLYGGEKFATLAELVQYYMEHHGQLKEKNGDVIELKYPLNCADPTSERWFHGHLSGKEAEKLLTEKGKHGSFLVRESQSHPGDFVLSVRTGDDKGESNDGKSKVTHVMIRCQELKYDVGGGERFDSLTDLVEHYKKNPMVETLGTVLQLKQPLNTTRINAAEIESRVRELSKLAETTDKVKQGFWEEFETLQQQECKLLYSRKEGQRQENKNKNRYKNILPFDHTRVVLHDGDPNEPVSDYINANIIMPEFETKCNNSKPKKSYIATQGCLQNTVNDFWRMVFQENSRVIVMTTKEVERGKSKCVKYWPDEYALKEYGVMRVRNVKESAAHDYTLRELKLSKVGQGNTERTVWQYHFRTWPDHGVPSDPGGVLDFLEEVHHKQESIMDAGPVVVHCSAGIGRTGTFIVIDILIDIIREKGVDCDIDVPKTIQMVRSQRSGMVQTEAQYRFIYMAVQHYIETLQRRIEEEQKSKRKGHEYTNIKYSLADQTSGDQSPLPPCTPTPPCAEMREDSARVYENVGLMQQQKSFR
Chain of human Phosphoinositide 3-kinase alpha (PI3Ka), PIK3CA (gene 5290) (P42336 whole entry, looked up): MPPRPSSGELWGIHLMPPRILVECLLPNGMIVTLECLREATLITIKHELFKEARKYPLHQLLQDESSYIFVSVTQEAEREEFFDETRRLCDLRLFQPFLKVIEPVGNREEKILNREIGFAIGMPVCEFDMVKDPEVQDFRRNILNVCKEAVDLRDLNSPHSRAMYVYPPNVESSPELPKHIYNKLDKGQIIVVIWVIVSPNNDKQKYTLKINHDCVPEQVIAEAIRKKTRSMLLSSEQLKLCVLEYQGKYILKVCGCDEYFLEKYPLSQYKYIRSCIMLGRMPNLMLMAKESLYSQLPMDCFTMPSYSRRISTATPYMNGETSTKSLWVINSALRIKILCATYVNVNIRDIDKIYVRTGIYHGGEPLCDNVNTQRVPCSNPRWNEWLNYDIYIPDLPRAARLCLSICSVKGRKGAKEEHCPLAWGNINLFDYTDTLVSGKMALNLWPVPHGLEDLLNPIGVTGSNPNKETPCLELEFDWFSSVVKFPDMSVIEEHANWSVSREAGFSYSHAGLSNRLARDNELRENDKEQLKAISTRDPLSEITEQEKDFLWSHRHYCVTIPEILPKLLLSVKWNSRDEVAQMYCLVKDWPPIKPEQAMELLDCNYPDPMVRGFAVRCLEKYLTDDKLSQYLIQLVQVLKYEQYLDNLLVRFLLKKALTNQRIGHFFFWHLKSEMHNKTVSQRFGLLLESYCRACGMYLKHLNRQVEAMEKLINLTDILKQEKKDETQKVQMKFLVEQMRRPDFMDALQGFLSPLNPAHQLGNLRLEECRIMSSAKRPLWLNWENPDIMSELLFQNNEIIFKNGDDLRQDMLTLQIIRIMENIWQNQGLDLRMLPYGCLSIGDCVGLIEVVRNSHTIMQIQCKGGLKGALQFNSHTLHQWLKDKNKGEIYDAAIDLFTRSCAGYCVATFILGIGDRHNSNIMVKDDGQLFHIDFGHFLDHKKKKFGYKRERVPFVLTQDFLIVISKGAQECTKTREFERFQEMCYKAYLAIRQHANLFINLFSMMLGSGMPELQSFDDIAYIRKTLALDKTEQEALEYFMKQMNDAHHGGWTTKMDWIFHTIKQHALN
Chain of human Protein Tyrosine Phosphatase Non-receptor Type 9 (PTPN9), PTPN9 (gene 5780) (P43378 whole entry, looked up): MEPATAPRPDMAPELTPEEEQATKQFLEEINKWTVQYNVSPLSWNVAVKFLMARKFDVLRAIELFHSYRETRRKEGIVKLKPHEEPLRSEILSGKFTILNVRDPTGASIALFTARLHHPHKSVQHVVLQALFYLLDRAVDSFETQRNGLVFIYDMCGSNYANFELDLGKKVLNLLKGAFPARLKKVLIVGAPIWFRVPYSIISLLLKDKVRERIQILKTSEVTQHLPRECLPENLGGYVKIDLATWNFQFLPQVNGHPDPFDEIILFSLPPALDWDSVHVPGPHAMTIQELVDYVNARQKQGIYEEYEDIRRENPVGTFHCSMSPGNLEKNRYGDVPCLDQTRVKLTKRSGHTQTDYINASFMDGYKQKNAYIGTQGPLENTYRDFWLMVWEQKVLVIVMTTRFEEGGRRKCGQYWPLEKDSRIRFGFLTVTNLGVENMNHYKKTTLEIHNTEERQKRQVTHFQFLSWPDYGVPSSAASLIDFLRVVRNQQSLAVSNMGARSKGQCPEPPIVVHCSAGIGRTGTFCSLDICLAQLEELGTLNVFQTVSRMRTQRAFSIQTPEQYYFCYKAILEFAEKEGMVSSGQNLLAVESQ
Chain of human Matrix Metalloproteinase-9 (MMP9), MMP9 (gene 4318) (P14780 whole entry, looked up): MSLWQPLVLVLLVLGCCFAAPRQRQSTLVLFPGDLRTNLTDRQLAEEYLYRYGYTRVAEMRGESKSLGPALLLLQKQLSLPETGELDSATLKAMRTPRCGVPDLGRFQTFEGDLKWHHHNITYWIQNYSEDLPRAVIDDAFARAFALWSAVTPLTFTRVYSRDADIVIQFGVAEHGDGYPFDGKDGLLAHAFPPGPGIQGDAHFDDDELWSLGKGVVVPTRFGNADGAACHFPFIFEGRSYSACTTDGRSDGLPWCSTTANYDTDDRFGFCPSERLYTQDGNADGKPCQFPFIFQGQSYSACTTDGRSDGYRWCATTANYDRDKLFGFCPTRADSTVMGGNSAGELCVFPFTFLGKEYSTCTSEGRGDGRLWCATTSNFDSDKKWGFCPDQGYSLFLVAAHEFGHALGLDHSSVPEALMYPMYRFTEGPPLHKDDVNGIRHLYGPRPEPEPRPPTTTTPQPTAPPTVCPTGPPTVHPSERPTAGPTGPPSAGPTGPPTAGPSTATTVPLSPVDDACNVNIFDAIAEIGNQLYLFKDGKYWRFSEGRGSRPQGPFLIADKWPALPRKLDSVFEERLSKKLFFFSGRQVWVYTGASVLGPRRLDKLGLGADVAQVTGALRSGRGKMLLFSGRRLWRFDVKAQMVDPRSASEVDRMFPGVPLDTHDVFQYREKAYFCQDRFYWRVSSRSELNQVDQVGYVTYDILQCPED
Chain of human Protein Tyrosine Phosphatase Non-receptor Type 4 (PTPN4), PTPN4 (gene 5775) (P29074 whole entry, looked up): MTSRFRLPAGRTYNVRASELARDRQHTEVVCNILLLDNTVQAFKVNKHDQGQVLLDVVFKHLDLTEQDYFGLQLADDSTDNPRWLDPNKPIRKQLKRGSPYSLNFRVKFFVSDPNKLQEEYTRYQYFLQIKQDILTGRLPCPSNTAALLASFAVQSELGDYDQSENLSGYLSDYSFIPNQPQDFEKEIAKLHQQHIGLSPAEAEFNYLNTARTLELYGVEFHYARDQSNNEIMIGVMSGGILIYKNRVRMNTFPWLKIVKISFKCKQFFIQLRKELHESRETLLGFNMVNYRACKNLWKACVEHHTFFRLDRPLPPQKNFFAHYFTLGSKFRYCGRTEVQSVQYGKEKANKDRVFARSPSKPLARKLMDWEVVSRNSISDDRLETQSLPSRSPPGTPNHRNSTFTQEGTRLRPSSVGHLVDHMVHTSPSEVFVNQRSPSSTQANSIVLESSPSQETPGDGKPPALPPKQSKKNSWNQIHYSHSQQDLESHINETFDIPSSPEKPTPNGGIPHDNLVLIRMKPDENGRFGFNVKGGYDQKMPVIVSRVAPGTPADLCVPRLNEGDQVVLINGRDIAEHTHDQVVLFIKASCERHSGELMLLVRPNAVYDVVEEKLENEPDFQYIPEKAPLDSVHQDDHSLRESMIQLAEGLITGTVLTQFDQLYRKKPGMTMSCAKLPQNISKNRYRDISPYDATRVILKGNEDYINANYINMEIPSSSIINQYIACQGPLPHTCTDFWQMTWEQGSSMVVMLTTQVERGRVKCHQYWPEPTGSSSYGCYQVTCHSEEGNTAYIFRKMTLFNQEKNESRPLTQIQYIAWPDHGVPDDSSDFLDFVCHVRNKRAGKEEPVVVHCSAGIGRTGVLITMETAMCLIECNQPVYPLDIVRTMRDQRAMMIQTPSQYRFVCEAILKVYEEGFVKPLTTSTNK

On to `CCc1c(C(=O)NN2CCCCC2)nn(-c2ccc(Cl)cc2Cl)c1-c1ccc(Br)cc1`, for which the outcome in test [1], in test [2], in test [3], in test [4], in test [5] and in [7] was inactive. The compound was classed as inactive in [8] and in test [9]. Moreover, the AC50 in test [6] was 0.0976 µM (active).
Turning to `O=C(OCCCCCOC(=O)c1ccccc1)c1ccccc1`, the call in [10], in [11], in test [12], in [13], in [7] and in test [9] was inactive.
For `NCCO`, the call in test [1], in test [14], in test [10], in test [4], in [5] and in test [15] was inactive.
As to `O=C(O)Cc1ccccc1Nc1c(Cl)cccc1Cl`, the call in test [14] and in test [8] was inactive.
As to `CCOC(=O)C(C)(C)Oc1ccc(Cl)cc1`, the call in [16], in [3], in test [17], in [4], in [5] and in test [6] was inactive. The outcome in test [7] was inactive.
Turning to `CCNc1cccc(C)c1`, the call in test [14] was inactive.
For the compound `Nc1ccccc1N`, the result in [14] was inactive. For the same compound, the half-maximal activity concentration (AC50) in test [2] is 18.1 µM (active); in test [7] it was 9.86 µM (active).
Take `CC(C)c1ccc(C(=O)N=C(N)N)cc1S(C)(=O)=O`: the call in [3] and in [9] was inactive.
Take `C1CCC(SSC2CCCCC2)CC1`: the call in test [17] and in test [15] was inactive.
As for `Cc1ccc2ncccc2c1`, the compound was called inactive in test [4] and in test [13].
For the compound `CC1(C)CC(N=C=O)CC(C)(CN=C=O)C1` (centres undefined), the AC50 in test [6] is 6.77 µM (active).
On the same count and under the same terms, the same measure for `COc1cc(-c2nc(NC(=O)c3cc4cc(C)cc(C)c4n3CC(=O)O)sc2CCC2CCCCC2)c(OC)cc1Cl`: 6.01 µM (active).
As for `CC(=O)OC/C=C(\C)CCC=C(C)C`, the outcome in [15] was inactive.
Consider `Nc1ccc2c(c1)C(=O)c1ccccc1C2=O`, for which the compound was classed as inactive in test [13].
